Publication PMC4336329 (PLoS ONE, 2015)
Screen size: about 310,000 compounds; about 14,000 (4.5%) showed an effect of 50% or more. Effects have a minus sign here. This excerpt belongs to a sample that is enriched for strong results.

Target: human ether-à-go-go-related gene (hERG) potassium channel (human, UniProt Q12809)
Test: primary screen, population patch clamp on CHO cells stably expressing hERG; higher = less effect of the substance
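Further: peak tail current of the secondary pulse compared with the same well before compound.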

Chain of human ether-à-go-go-related gene (hERG) potassium channel (Q12809 whole entry, looked up): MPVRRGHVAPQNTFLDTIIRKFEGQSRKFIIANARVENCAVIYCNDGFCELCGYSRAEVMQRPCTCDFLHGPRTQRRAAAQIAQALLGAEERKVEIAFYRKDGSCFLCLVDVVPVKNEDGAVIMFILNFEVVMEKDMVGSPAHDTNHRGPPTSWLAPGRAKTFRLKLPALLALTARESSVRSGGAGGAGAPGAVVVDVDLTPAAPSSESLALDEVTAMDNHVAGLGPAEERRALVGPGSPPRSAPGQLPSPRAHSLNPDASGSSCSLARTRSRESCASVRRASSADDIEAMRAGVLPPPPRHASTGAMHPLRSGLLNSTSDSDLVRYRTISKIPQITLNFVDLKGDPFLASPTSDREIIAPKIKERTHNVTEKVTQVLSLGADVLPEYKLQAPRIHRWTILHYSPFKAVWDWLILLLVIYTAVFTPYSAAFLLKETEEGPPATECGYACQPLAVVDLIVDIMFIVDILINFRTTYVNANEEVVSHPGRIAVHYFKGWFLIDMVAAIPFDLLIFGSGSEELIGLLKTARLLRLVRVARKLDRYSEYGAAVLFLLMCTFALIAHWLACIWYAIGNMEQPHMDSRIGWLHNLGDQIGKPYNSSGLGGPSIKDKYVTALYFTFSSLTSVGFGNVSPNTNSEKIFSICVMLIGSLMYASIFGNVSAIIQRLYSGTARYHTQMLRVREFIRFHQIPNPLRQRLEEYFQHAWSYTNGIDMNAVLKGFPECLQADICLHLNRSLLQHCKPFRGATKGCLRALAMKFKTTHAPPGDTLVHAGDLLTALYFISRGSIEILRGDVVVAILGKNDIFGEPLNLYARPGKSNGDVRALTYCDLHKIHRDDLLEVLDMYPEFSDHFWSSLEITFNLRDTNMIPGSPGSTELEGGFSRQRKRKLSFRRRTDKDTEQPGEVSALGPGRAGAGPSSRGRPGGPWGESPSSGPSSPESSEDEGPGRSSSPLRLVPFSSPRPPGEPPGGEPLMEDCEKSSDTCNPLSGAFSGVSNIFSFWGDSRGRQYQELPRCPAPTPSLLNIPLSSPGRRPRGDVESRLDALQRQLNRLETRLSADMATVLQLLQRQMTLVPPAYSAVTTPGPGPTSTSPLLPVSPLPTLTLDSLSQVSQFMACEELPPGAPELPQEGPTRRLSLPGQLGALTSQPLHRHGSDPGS

| SMILES | hERG current change (%, negative = inhibition) at 10uM |
| --- | --- |
| Cc1c(NC(=S)Nc2ccccc2)c(=O)n(-c2ccccc2)n1C | 32.9% |
| O=C(O)c1ccc(S(=O)(=O)N2CCC(n3nnc4cc(C(F)(F)F)ccc43)CC2)cc1 | -37.7% |
| CC(C)(C)c1ccc(OCCCNC2CCCC2)cc1.O=C(O)C(=O)O | -54.5% |
| CCOC(=O)c1cc(-c2ccc(F)cc2)n(CCC(=O)NC2CCN(Cc3ccccc3)CC2)c1C | -64.2% |
| O=C(COc1ccc(S(=O)(=O)N2CCOCC2)cc1)Nc1ccc(Cl)c(C(F)(F)F)c1 | -13.1% |
| Cc1ccc2nc(-c3ccc4c(c3)OCCO4)cc(C(=O)O)c2c1 | 4.86% |
| COc1cccc(NC(=O)c2ccccc2-c2ccccc2C(=O)O)c1 | 10.1% |
| COn1c(-c2ccc(Cl)cc2Cl)nc2ncccc21 | -1.12% |
| Cc1cccc(NC(=O)CCN2C(=O)C3C4C=CC(C4)C3C2=O)c1 (stereo not shown) | 13.6% |
| COCC1CCCN(Cc2cn(-c3ccccc3F)nc2-c2cc(C)sc2C)C1 (stereo not shown) | -39.4% |
| O=C(Nc1ccc(Br)cn1)c1ccc2ccccc2c1 | 26.8% |
| CCOc1ccc(OCCC(=O)OCC(=O)NCCc2ccc(S(N)(=O)=O)cc2)cc1 | -4.49% |
| CC(C)CC(N)c1cn([C@@H](CCC(=O)O)C(=O)N2CCNCC2)nn1.Cl (stereo partly shown) | 17.2% |
| CCn1nc(C)c(NS(=O)(=O)c2ccc(C)cc2)c1C | -0.126% |
| COCCn1c(=S)[nH]c2cc(C(=O)N(CCO)Cc3ccccc3)ccc2c1=O | 4.32% |
| CN(C)S(=O)(=O)c1ccc(NC(=S)NC(=O)C2CCC2)cc1 | 10.3% |
| Cc1ccc(NS(=O)(=O)c2ccc(-c3coc(C)n3)cc2)c(C)c1 | 15.6% |
| COc1ccc(/C=C/C(=O)NC(=S)N2C[C@H]3C[C@H](C2)c2cccc(=O)n2C3)cc1 | -18.2% |
| CCN(CC)CC(O)COc1ccccc1C(=O)CCc1ccccc1 (stereo not shown) | -3.49% |
| COc1ccccc1-n1cnnc1SCC(=O)Nc1ncc(Cl)cc1Cl | -0.265% |
| O=C(c1ccccc1Cl)N(Cc1ccc(Cl)c(Cl)c1)N1C(=O)CCCC1=O | -6.37% |
| COc1cccc(CNc2nc(C(F)(F)F)nc3ccccc23)c1 | 0.0262% |

| SMILES | hERG current change (%, negative = inhibition) at 10uM |
| --- | --- |
| Cc1ccc(O)c(C(CC(=O)N2CCCC2)c2ccccc2)c1 (stereo not shown) | -18.9% |
| CC1(C)C(=O)N(CCN2CCC(C(=O)c3ccc(F)cc3)CC2)c2ccccc21.Cl | -70.5% |
| O=C(CN1C(=O)NC2(CCc3ccccc32)C1=O)NCc1ccccc1Cl (stereo not shown) | 7.01% |
| CCc1nc(N2CCN(C(=O)c3ccccc3)CC2)c2c3c(sc2n1)CCCC3 | -12.2% |
| CCOc1ccccc1CN1CCC(O)CC1 | 12.1% |
| COCCCN(C(=O)c1ccccc1)c1nc(-c2ccc(OC)cc2)cs1 | 18.3% |
| Cc1ccccc1Nc1ncnc2c1cnn2Cc1ccccc1 | -10.8% |
| O=C(CSc1nnc(Nc2ccccc2)s1)NCC1CCCO1 (stereo not shown) | -1.51% |
| Fc1cccc(Nc2ncnc3c2cnn3-c2ccccc2)c1 | 12.1% |
| O=C(Nc1ccc(F)cc1)Nc1cc(S(=O)(=O)N2CCOCC2)ccc1N1CCCC1 | -97.4% |
| COc1ccc(S(=O)(=O)N(C)c2ccc(C(=O)NC3CC3)cc2)cc1 | -12.6% |
| CCOc1ccc(/C=N/Nc2ccccc2)cc1 | 17.6% |
| COC(=O)c1[nH]c(C)c(/C(O)=C2\C(=O)C(=O)N(CCN(C)C)C2c2cccs2)c1C (stereo not shown) | 16.9% |
| CC1CCN(C(=O)c2cc3ccccc3c(=O)o2)CC1 | 5.74% |
| Cc1cc(C)[n+](-c2ccc(Oc3ccccc3)c(S(=O)(=O)[O-])c2)[nH]1 | 13.6% |
| COc1ccc(C2C(C(=O)N3CCCC3)CC(=O)N2c2ccc(OC)cc2)cc1 (stereo not shown) | 0.91% |
| COc1ccc2c(CC(=O)OCC(=O)Nc3ccccc3[N+](=O)[O-])coc2c1 | 19.4% |
| COc1ccc([N+](=O)[O-])cc1NC(=O)Nc1ccc(OC)c(OC)c1 | 8.37% |
| COc1ccc(CCNC(=O)C23CN(Cc4ccccc4)CC2C(c2ccc([N+](=O)[O-])cc2)=NO3)cc1 (stereo not shown) | -74.8% |
| CN(C)S(=O)(=O)c1ccc(C(=O)OCC(=O)Nc2cccnc2Cl)cc1 | 1.64% |
| CCSC(C)CC1C/C(=N/O)c2c(CC)noc2C1 (stereo not shown) | -24.2% |
| COc1ccc(C2C=C(c3ccccc3)Nc3ncnn32)cc1 (stereo not shown) | -57.4% |

| SMILES | hERG current change (%, negative = inhibition) at 10uM |
| --- | --- |
| O=C1OCCC1Sc1nc2ccccc2c(=O)n1Cc1ccccc1 (stereo not shown) | -82.4% |
| Cc1nc2nc(C)c(CCC(=O)N3CCN(c4ccccc4)CC3)c(C)n2n1 | -56.2% |
| O=C(CS(=O)(=O)c1ccc(F)cc1)N1CCN(c2ccccc2)CC1 | -42.4% |
| CCOc1ccc(-n2c(C)nnc2SCC(=O)N(CC)CC)cc1 | 2.63% |
| O=C(/C=C/c1ccco1)NCC1COc2ccccc2O1 (stereo not shown) | -0.808% |
| c1ccc(C(c2nnnn2Cc2cccs2)N2CCN(C3CCCC3)CC2)cc1 (stereo not shown) | -46.3% |
| Oc1ccccc1N1CCN(c2ncccn2)CC1 | 10.4% |
| CCCn1c(C(Cc2ccccc2)NC(=O)COC)nc2ccccc21 (stereo not shown) | 2.2% |
| CCOC(=O)c1ccc[n+](CC(=O)Nc2ccccc2OC(F)F)c1.[Cl-] | 4.85% |
| Cc1nc(NC(=O)C2CCCCC2C(=O)O)sc1C (stereo not shown) | 12% |
| COc1ccc(N2CC(NC(=O)c3cccc4ccccc34)CC2=O)cc1OC (stereo not shown) | -2.85% |
| Cc1ccc(N2CCN(C(=O)NC3CCCCC3)CC2C)cc1 (stereo not shown) | 4.09% |
| COc1ccc(-c2cc(C#N)nc(N3CCNCC3)n2)cc1 | -79.3% |
| Cn1cnc([N+](=O)[O-])c1Sc1ccc(Br)cc1 | -20% |
| COc1ccc(N2CCN(S(=O)(=O)c3ccc4c(c3)NC(=O)CC(=O)N4)CC2)cc1 | 13.2% |
| CCSc1nn2c(=O)c3ccccc3nc2s1 | -13.2% |
| CC(=O)c1ccc(OCCOc2ccc([N+](=O)[O-])cc2)cc1 | -57.6% |
| N#Cc1ccc(CN2CCN(C(=O)CC(NC(=O)c3ccccc3)c3ccccc3)CC2)cc1 (stereo not shown) | -81.2% |
| Cc1ccc(S(=O)(=O)Oc2cccc(/C=N/n3cnnc3)c2)cc1 | -49% |
| COc1ccc(CCC(=O)NCCS(=O)(=O)N2CCN(c3ccccc3F)CC2)cc1 | -63.2% |
| Cc1ccc(Cn2cc(C=O)c3ccccc32)cc1 | 1.48% |
| CCCc1cc(Nc2ccccc2)n2ncnc2n1 | 2.69% |

| SMILES | hERG current change (%, negative = inhibition) at 10uM |
| --- | --- |
| Cc1ncc(CN2CCN(CCC(C)C)C(CCO)C2)s1 (stereo not shown) | -20.1% |
| CC1=Nn2c(nnc2-c2n[nH]c3c2CCC3)SC1 | 8.18% |
| O=C1CCc2cc(OCCCCc3nnnn3C3CCCCC3)ccc2N1 | -64.1% |
| CN(C)CCCN(C(=O)c1ccc2c(c1)CCCC2)c1nc2c(F)cccc2s1.Cl | -70% |
| CCN(CC)CCSc1nc2ccccc2c(=S)n1-c1ccccc1.Cl | -51.9% |
| CCOC(=O)N1CCN(C(=O)COc2cccc3c2CCN(Cc2ccccc2C)C3=O)CC1 | -40.7% |
| O=C(Nc1ccc(Cl)c(Cl)c1)Nc1cc(S(=O)(=O)N2CCOCC2)ccc1N1CCCC1 | -16.6% |
| O=C1[C@H]2[C@H](C=CC[C@H]2C(=O)N2CCOCC2)CCN1Cc1ccc(Cl)c(Cl)c1 | -3.89% |
| CN(C)c1ccc(NC(=O)CN2CCN(S(=O)(=O)c3cc(Cl)ccc3Cl)CC2)cc1 | -1.09% |
| COc1cccc(NC(=O)CCC2CCN(C(=O)c3ccc(C(C)=O)s3)CC2)c1 | -36.9% |
| CCOc1ccc(CN2CCN(Cc3nc(C(C)C)cs3)CC2CCO)cc1 (stereo not shown) | -82.2% |
| Cc1ccccc1OCCOC(=O)c1nc2nccc(C)n2n1 | -14.1% |
| Cc1noc(C)c1CSCC(=O)N1CCN(c2ccc(F)cc2)CC1 | -38.1% |
| CCN(CC)CCC(c1ccc(N(C)C)cc1)c1c(OC)cc(OC)c2c(-c3ccccc3)cc(=O)oc12 (stereo not shown) | -24.5% |
| O=c1[nH]c(/C=C/c2ccccc2)c([N+](=O)[O-])c(=O)[nH]1 | 5.45% |
| O=C(Nc1ccc(Cl)cc1)C1CCCN(c2ncnc3c2nc2n3CCCCC2)C1 (stereo not shown) | -50.1% |
| COCC(C)N1CCC(n2nccc2NC(=O)c2ccccc2Cl)CC1 (stereo not shown) | -47.9% |
| Cc1oc(-c2cc(F)cc(F)c2)nc1CN1CCN(C(=O)c2ccco2)CC1 | -40.5% |
| Cc1ncc(CN2CCC(C(=O)Nc3ccc(-n4cccn4)cc3)CC2)s1 | -21.2% |
